Assay results from PubChem BioAssay (NCI).
Values joined by “and” are separate entries in the source; they are usually repeats but may differ in a detail not shown here. Identical values can stand only once. About 83,000 compounds went through this panel and 20% of them were active in at least one assay; those are over-represented in the sample as a whole.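 Values shown are percent growth following 48 h exposure of cells in 96-well plates to a single concentration of compound; below 10 was considered active.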

Tests used:
Assay in all cases: NCI-60 one-dose screen, 48 h (100 = growth as untreated, 0 = no growth, -100 = all killed)
Details in all cases: 10 µM unless noted
HCT-15 colon = test system: HCT-15 colon
HT29 colon = test system: HT29 colon
SNB-75 CNS = test system: SNB-75 CNS
SNB-19 CNS = test system: SNB-19 CNS
U251 CNS = test system: U251 CNS
PC-3 prostate = test system: PC-3 prostate
SK-MEL-5 melanoma = test system: SK-MEL-5 melanoma
UACC-62 melanoma = test system: UACC-62 melanoma
LOX IMVI melanoma = test system: LOX IMVI melanoma
SK-MEL-28 melanoma = test system: SK-MEL-28 melanoma
SK-MEL-2 melanoma = test system: SK-MEL-2 melanoma
EKVX NSCLC = test system: EKVX NSCLC
SN12C renal = test system: SN12C renal
UO-31 renal = test system: UO-31 renal
TK-10 renal = test system: TK-10 renal
ACHN renal = test system: ACHN renal
CAKI-1 renal = test system: CAKI-1 renal
A498 renal = test system: A498 renal
CCRF-CEM leukemia = test system: CCRF-CEM leukemia
MOLT-4 leukemia = test system: MOLT-4 leukemia

Measured: growth

CC(C)(C)c1ccc(O)c(CNC2CCCCC2)c1
inactive: HCT-15 colon 108% and 84.5% | HT29 colon 79.1% and 95.2% | SNB-75 CNS 86% and 82.8% | SNB-19 CNS 89.2% and 90.9% | U251 CNS 97.6% and 88% | PC-3 prostate 82.5% and 83.8% | SK-MEL-5 melanoma 92.6% and 79.2% | UACC-62 melanoma 96.6% and 79.7% | LOX IMVI melanoma 86.2% and 97.6% | SK-MEL-28 melanoma 105% and 98.3% | SK-MEL-2 melanoma 94.6% | EKVX NSCLC 108% | SN12C renal 102% and 91.4% | UO-31 renal 65.7% and 78.9% | TK-10 renal 92.4% | ACHN renal 116% and 91.3% | CAKI-1 renal 111% and 97.5% | A498 renal 110% and 91.8% | CCRF-CEM leukemia 91.8% and 86.6% | MOLT-4 leukemia 98.1% and 81.2%

Cc1nnc(NC/C=C/c2ccccc2)s1
inactive: HCT-15 colon 98.3% and 104% | HT29 colon 107% and 116% | SNB-75 CNS 86.3% and 103% | SNB-19 CNS 108% and 113% | U251 CNS 97.8% | PC-3 prostate 94% and 99.5% | SK-MEL-5 melanoma 101% and 102% | UACC-62 melanoma 104% | LOX IMVI melanoma 96.1% and 97.5% | SK-MEL-28 melanoma 104% and 103% | SK-MEL-2 melanoma 122% | EKVX NSCLC 101% | SN12C renal 105% and 108% | UO-31 renal 87.1% and 91.2% | TK-10 renal 96.4% and 111% | ACHN renal 103% and 112% | CAKI-1 renal 112% | A498 renal 96.1% | CCRF-CEM leukemia 113% | MOLT-4 leukemia 92.8% and 111%

O=[N+]([O-])c1ccccc1/C=N\Nc1ccccc1
inactive: HCT-15 colon 42.5% and 60.2% | HT29 colon 102% and 111% | SNB-75 CNS 71.4% and 96% | SNB-19 CNS 96.2% and 102% | U251 CNS 84.7% and 90% | PC-3 prostate 63% and 56.5% | SK-MEL-5 melanoma 90.3% and 88.6% | UACC-62 melanoma 18.7% and 19.9% | LOX IMVI melanoma 71.7% and 53.4% | SK-MEL-28 melanoma 115% and 117% | SK-MEL-2 melanoma 86.9% and 107% | EKVX NSCLC 69.3% and 93.5% | SN12C renal 84.9% and 87.6% | UO-31 renal 50.6% and 47.3% | TK-10 renal 118% and 92.6% | ACHN renal 61.4% and 64.2% | CAKI-1 renal 71.9% and 60.8% | A498 renal 79.7% and 70.1% | CCRF-CEM leukemia 65.1% and 50.8% | MOLT-4 leukemia 76.4% and 89.9%

COc1ccc2ccccc2c1/C=N/N1CCCCC1
inactive: HCT-15 colon 99.4% | HT29 colon 101% | SNB-75 CNS 87.6% | SNB-19 CNS 88.1% | U251 CNS 97.8% | PC-3 prostate 95.9% | SK-MEL-5 melanoma 98.3% | UACC-62 melanoma 89.1% | LOX IMVI melanoma 93% | SK-MEL-28 melanoma 96.5% | SK-MEL-2 melanoma 102% | EKVX NSCLC 93.6% | SN12C renal 96.9% | UO-31 renal 88.9% | TK-10 renal 105% | ACHN renal 99% | CAKI-1 renal 85.7% | A498 renal 89% | CCRF-CEM leukemia 96.7% | MOLT-4 leukemia 88.3%
